Screening data from PubChem.
SARS PLP yeast: blocks SARS-CoV papain-like protease in a yeast assay. hit rate 0.19% among 330,000. AID 485353. S. cerevisiae expressing SARS-CoV PLpro, growth rescue. Potency, µM (highest dose often 32.9 µM), actives largely listed as activators; further: nearly all actives have a fitted effect of over 55% in size
CHX counter: counter-screen for Shiga toxin inhibitors: cycloheximide protein synthesis inhibition. cell reporter, cycloheximide protein synthesis inhibition counterscreen. max response, %. hit rate 12% among 300,000. AID 2314; in the data active means max response mostly above about 13%, no sharp cut-off; inactive means mostly below about 14%; further: read at 38.3 µM for the half of the compounds with a filed dose
Shiga toxin inh: inhibitors of Shiga toxin in Vero cells. Vero cells, Shiga toxin protein synthesis inhibition reporter. AID 2315. inhibition, % at 38.7 µM. hit rate 9.2% among 290,000; in the data active means inhibition mostly above about 28%, no sharp cut-off; inactive means mostly below about 43%
Pf growth 48h: P. falciparum growth inhibition at 48 hours (one generation); Potency, µM (doses to about 28.7 µM), actives largely listed as inhibitors; hit rate 5.9% among 310,000; P. falciparum luciferase growth in erythrocytes, 48 h; active means well fitted inhibition curve with a large enough effect; inconclusive means small, poorly fitted or top-dose-only effect, or another doubt; inactive means no such curve, though single readings can be large or run the other way
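Firefly luciferase activity from engineered P. falciparum reports growth; inhibitors lower the luminescent signal. Cultures contained 2% hematocrit erythrocytes at 0.1% final parasitemia.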
NS1 inh: influenza NS1 inhibition | AID 2326 | hit rate 0.4% among 270,000 | Potency, µM (doses to about 46.1 µM); further: actives are rising curves; nearly all actives have a fitted effect of over 50% in size
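S. cerevisiae expressing influenza A NS1, grown in glucose, washed, then diluted 1:100 into pH 6.0 -URA galactose medium with 23 nl compound. Growth recovery read as OD600; NS1-free strain serves as control.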
Pf growth 96h: P. falciparum growth inhibition at 96 hours. P. falciparum luciferase reporter growth, 96 h. Potency, µM (titrated, usually from 28.7 µM), actives largely listed as inhibitors. hit rate 6.9% among 320,000. AID 504834; active means well fitted inhibition curve with a large enough effect; inconclusive means small, poorly fitted or top-dose-only effect, or another doubt; inactive means no such curve, though single readings can be large or run the other way
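P. falciparum expressing integrated firefly luciferase grown in erythrocytes (2% hematocrit, 0.05% parasitemia final) with compounds for 96 hours at 37 C, 5% CO2. Growth inhibition read as loss of luminescence after adding luciferase detection reagent.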
Hits are given with their value; [ ] = another dose, or the depositor's remark. Rows were chosen to be rich in hits. Some 21% of all compounds tested hit in one or more screens of this group. Unless noted, the call rests on the fitted dose curve.

How did CN(CC(=O)Nc1cccc(S(=O)(=O)N2CCCC2)c1)Cc1ccccc1 do in these assays?
SARS PLP yeast: inactive

Results for COc1ccc(CCN2C(=O)C3C(C2=O)C2C=CC3C23CC3)cc1OC (stereo not drawn) ?
SARS PLP yeast: inactive; CHX counter: inactive; Shiga toxin inh: inactive; Pf growth 48h: inactive; Pf growth 96h: inactive

What do the screens show for `CN(C(=O)COc1ccc([N+](=O)[O-])cc1)C1CCS(=O)(=O)C1` (stereo not drawn)?
SARS PLP yeast: inactive; CHX counter: inactive; Shiga toxin inh: inactive; Pf growth 48h: inactive; NS1 inh: inactive; Pf growth 96h: inactive

What do the screens show for `O=C(Nc1nc(-c2nc3ccccc3s2)cs1)C1COc2ccccc2O1` (stereo not drawn)?
SARS PLP yeast: inactive; CHX counter: 23.4; Shiga toxin inh: 68.4; Pf growth 48h: inactive; NS1 inh: inactive; Pf growth 96h: inactive

How did COc1ccc(C2/C=C\CN(S(=O)(=O)c3ccc(C)cc3)[C@H](Cc3ccccc3)C(=O)N2Cc2ccc(F)cc2)cc1 (stereo partly drawn) do in these assays?
SARS PLP yeast: inactive; CHX counter: inactive; Shiga toxin inh: inactive; Pf growth 48h: 4.15µM; NS1 inh: inconclusive; Pf growth 96h: 8.28µM

How did O=C(CN1C(=O)c2cccc3cccc1c23)Nc1ccc(S(=O)(=O)N2CCOCC2)cc1 do in these assays?
SARS PLP yeast: inactive; CHX counter: inactive; Shiga toxin inh: inactive; Pf growth 48h: inconclusive; NS1 inh: inactive

What do the screens show for `COc1ccc2nc(NC(=S)N(C)C)sc2c1`?
SARS PLP yeast: inactive; CHX counter: 47; Shiga toxin inh: 68; Pf growth 48h: inactive; NS1 inh: inactive

How did Cc1ccc(N(CC(=O)NCCc2ccc(Cl)cc2)S(=O)(=O)c2c(C)noc2C)cc1 do in these assays?
SARS PLP yeast: inactive; CHX counter: inactive; Shiga toxin inh: inactive; Pf growth 48h: inactive; NS1 inh: inactive; Pf growth 96h: 2.3µM

How did CCCCNC(=O)Nc1ccc(C(O)(C(=O)OC)C(F)(F)F)cc1 (stereo not drawn) do in these assays?
SARS PLP yeast: inactive; CHX counter: inactive; Shiga toxin inh: inactive; Pf growth 48h: inactive; NS1 inh: inactive; Pf growth 96h: inactive

What do the screens show for `O=C(Nc1ccc(C(F)(F)F)cc1)N1CCN(c2ccnc3cc(Cl)ccc23)CC1`?
SARS PLP yeast: inactive; CHX counter: inactive; Shiga toxin inh: inactive; Pf growth 48h: 1.47µM; NS1 inh: inactive; Pf growth 96h: inconclusive

How did CN(C)S(=O)(=O)c1ccc(Cl)c(NC(=O)C2CCN(S(=O)(=O)c3cccs3)CC2)c1 do in these assays?
SARS PLP yeast: inactive; Pf growth 48h: inconclusive; Pf growth 96h: inconclusive

How did CCc1ccc([C@@H]2C[C@H]3CN(Cc4ccccc4OC)C(=O)[C@]34CCCN24)cc1 do in these assays?
SARS PLP yeast: inactive; CHX counter: inactive; Shiga toxin inh: inactive; Pf growth 48h: 5.9µM; NS1 inh: inactive; Pf growth 96h: inconclusive

What do the screens show for `COc1ccc(-c2cccc(C(=O)Nc3ccc(C)cc3)c2)cc1`?
SARS PLP yeast: inactive; CHX counter: inactive; Shiga toxin inh: inactive; Pf growth 48h: inactive; NS1 inh: inactive; Pf growth 96h: inactive

What do the screens show for `CCOc1ncccc1C(=O)N1CCN(S(=O)(=O)c2ccc3c(c2)OCCO3)CC1`?
SARS PLP yeast: inactive; Pf growth 48h: inconclusive; Pf growth 96h: inconclusive

Results for CCC1CCCCN1CCCNC(=O)CS(=O)(=O)Cc1nc(-c2cccc(OC)c2)oc1C (stereo not drawn) ?
SARS PLP yeast: inconclusive; CHX counter: inactive; Shiga toxin inh: inactive; Pf growth 48h: inconclusive; NS1 inh: inactive; Pf growth 96h: inactive

How did O=C(Nc1nc(-c2ccccc2)ns1)c1ccncc1 do in these assays?
SARS PLP yeast: inactive; CHX counter: inactive; Shiga toxin inh: inactive; Pf growth 48h: inactive; NS1 inh: inactive; Pf growth 96h: inactive

How did Cc1c(/C(O)=C2/C(=O)C(=O)N(Cc3cccnc3)C2c2cccs2)cnn1-c1ccccc1 (stereo not drawn) do in these assays?
SARS PLP yeast: inconclusive; CHX counter: 52; Shiga toxin inh: 168; Pf growth 48h: inactive; NS1 inh: inactive

What do the screens show for `COc1cc2ncnc(NCc3ccc(Cl)cc3)c2cc1OC`?
SARS PLP yeast: inactive; CHX counter: inactive; Shiga toxin inh: inactive; Pf growth 48h: inconclusive; NS1 inh: inactive; Pf growth 96h: inactive

What do the screens show for `O=C(COc1ccc(F)cc1)Nc1cc(S(=O)(=O)N2CCCCC2)ccc1N1CCCCC1`?
SARS PLP yeast: inactive; Pf growth 48h: 3.7µM; Pf growth 96h: 7.4µM

Results for CCOC(=O)c1c(NC(=O)CN2CCCCC2)sc2c1CCN(C(=O)OCC)C2 ?
SARS PLP yeast: inactive; CHX counter: inactive; Shiga toxin inh: inactive; Pf growth 48h: 10µM; NS1 inh: inactive; Pf growth 96h: 5.2µM

Results for Cc1cccc(NC(=O)NC(=O)c2ccccc2)n1 ?
SARS PLP yeast: inactive; CHX counter: inactive; Shiga toxin inh: 74; Pf growth 48h: inactive; Pf growth 96h: inactive

How did Cc1c(CC(=O)N2C[C@H]3C[C@@H](C2)c2cccc(=O)n2C3)c(=O)oc2cc3occ(C(C)(C)C)c3cc12 do in these assays?
SARS PLP yeast: inactive; CHX counter: inactive; Shiga toxin inh: inactive; Pf growth 48h: inactive; NS1 inh: inactive; Pf growth 96h: 8.28µM

How did COC(=O)c1ccc(/C=C/c2c(-c3ccsc3)oc3ccc(N4CCOCC4)cc23)cc1 do in these assays?
SARS PLP yeast: inactive; CHX counter: inactive; Shiga toxin inh: inactive; Pf growth 48h: inconclusive; NS1 inh: inactive; Pf growth 96h: 13µM

Results for Cc1cnc(C(=O)NCCc2ccc(C(F)(F)F)cc2)cn1 ?
SARS PLP yeast: inactive; CHX counter: inactive; Shiga toxin inh: inactive; Pf growth 48h: inactive; NS1 inh: inactive; Pf growth 96h: inactive

Results for C/C(=N\NC(=O)c1ccc([N+](=O)[O-])cc1Cl)c1ccccc1 ?
SARS PLP yeast: inactive; CHX counter: 32.3; Shiga toxin inh: 55.9; Pf growth 48h: inactive; NS1 inh: inactive; Pf growth 96h: inactive

What do the screens show for `CC(=O)N1CCN(c2ccccc2NC(=O)c2cc(Br)ccc2Cl)CC1`?
SARS PLP yeast: inconclusive; CHX counter: inactive; Shiga toxin inh: inactive; Pf growth 48h: inconclusive; NS1 inh: inactive

What do the screens show for `CC(C)(C)OC(=O)NCCCC[C@H](NC(=O)c1[nH]cnc1C(=O)Nc1ccccc1)C(=O)OC(C)(C)C`?
SARS PLP yeast: inactive; CHX counter: inactive; Shiga toxin inh: inactive; Pf growth 48h: 4.7µM; NS1 inh: inactive; Pf growth 96h: 5.2µM

Results for CCN(CC(=O)N1CCC(C)CC1)S(=O)(=O)c1ccc(C)cc1 ?
SARS PLP yeast: inactive; CHX counter: inactive; Shiga toxin inh: inactive; Pf growth 48h: inactive; NS1 inh: inactive; Pf growth 96h: inactive

How did CC(C)CCNC(=S)Nc1ccc2nc3n(c(=O)c2c1)CCCCC3 do in these assays?
SARS PLP yeast: inactive; CHX counter: inactive; Shiga toxin inh: 27; Pf growth 48h: inconclusive; NS1 inh: inactive; Pf growth 96h: inconclusive

What do the screens show for `O=C(c1cc(Cl)ccc1O)N1CCN(S(=O)(=O)Cc2ccccc2)CC1`?
SARS PLP yeast: inactive

How did COc1ccc(Nc2ccc(S(=O)(=O)N3CCCCC3)cc2[N+](=O)[O-])cc1Cl do in these assays?
SARS PLP yeast: inactive; CHX counter: inactive; Shiga toxin inh: inactive; Pf growth 48h: inconclusive; NS1 inh: inconclusive; Pf growth 96h: 13µM

What do the screens show for `CCCCC(=O)Nc1nc(C)c(C(C)=O)s1`?
SARS PLP yeast: inactive; CHX counter: inactive; Shiga toxin inh: inactive; NS1 inh: inactive; Pf growth 96h: inactive

How did O=C(O)CC/C(=N\Nc1ccc(S(=O)(=O)N2CCOCC2)cc1[N+](=O)[O-])c1cccs1 do in these assays?
SARS PLP yeast: inactive; CHX counter: inactive; Shiga toxin inh: inactive; Pf growth 48h: 6.6µM; NS1 inh: inactive; Pf growth 96h: 12µM
